The whole screen tested about 220,000 compounds, of which about 2,000 (0.91%) were called active. Another 2% or so got no clear call; they are omitted. Only a sample is shown. Measured potencies and affinities stand elsewhere. Unmarked numbers belong to inactive results. Rule as the data show it: inconclusive = inhibition above about 80% without an active follow-up result; inactive = below that; test concentration not stated here.
assay: M. tuberculosis H37Rv growth inhibitors, H37Rv strain (AID 1626); conditions: active compounds read high, concentration not given here;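 also: bacteria incubated seven days before Alamar blue readout; 0% = bacteria only wells and 100% = bacteria with antibiotic wells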

Compound	inhibition
CCN(CC)S(=O)(=O)c1cc(NC(=O)COC(=O)CCc2nc3ccccc3s2)ccc1C	0.37%
CCOc1ccc(NC(=O)Cn2c(=O)n(CC3CCCO3)c(=O)c3ccccc32)cc1 (centres undefined)	0.09%
COc1cccc2cc(C(N)=O)/c(=N/NC(=O)COc3ccc(Cl)cc3)oc12	1.32%
CC(C)c1ccc(NC(=O)COc2nnc(-c3cccs3)c(-c3cccs3)n2)cc1	3.94%
O=C(CSc1ccc(-c2ccccn2)nn1)c1ccc([N+](=O)[O-])cc1	9.1%
O=C(CSc1ccccn1)c1ccc(F)cc1	-5.01%
CCC(Sc1nc2ccccc2c(=O)[nH]1)C(=O)Nc1ccc(C(C)=O)cc1 (centres undefined)	10.9%
CCOC(=O)C(NCc1ccccc1OC)(NC(C)=O)C(F)(F)F (centres undefined)	-3.95%
COCCSc1nnc(NC(=O)c2ccc(OC)c([N+](=O)[O-])c2)s1	-5.62%
CCOC(=O)C(C)Sc1nnc(NC(=O)c2cccc([N+](=O)[O-])c2C)s1 (centres undefined)	27%
O=C(NCc1cccs1)c1cccc(S(=O)(=O)N2CCCCC2)c1	-1.3%
O=[N+]([O-])c1cccc(N=NN(CCO)c2cccc([N+](=O)[O-])c2)c1	7.57%
Cc1ccc(NC(=O)c2cncc(Br)c2)c([N+](=O)[O-])c1	5.6%
OCCNc1nc(-c2ccccc2)nc2c1oc1ccccc12	1.56%
CCCNC(=O)NS(=O)(=O)c1ccc(Cl)cc1	-12.9%
O=C(c1ccc(S(=O)(=O)c2ccc(Cl)cc2)cc1)N1CCOCC1	-6.61%
O=C(Nc1ccccc1)c1nnsc1S(=O)c1ccc(Cl)cc1 (centres undefined)	47.2%
CN(C)C(=O)c1nnsc1Sc1ccc(Cl)cc1	-1.74%
N/C(=N\S(=O)(=O)c1ccc(Cl)cc1)N1CCOCC1	-5.14%
CNC(=O)c1nnsc1S(=O)c1ccc(Cl)cc1 (centres undefined)	78.9%
O=C(Nc1ccccc1)c1nnsc1S(=O)(=O)c1ccc(Cl)cc1	2.07%
CCCNC(=O)c1nnsc1Sc1ccc(Cl)cc1	18.6%
CNC(=O)CCC(=O)Nc1ccc(C)cc1	-1.09%
COc1ccc(C2C(C(=O)O)CCC(=O)N2c2ccc(C)cc2)cc1OC (centres undefined)	-2.58%

Compound	inhibition
C=C(C)Cn1c(SCCCO)nc2c1c(=O)[nH]c(=O)n2C	-7.43%
O=C(NC1CC1)C1=COCCO1	-8.37%
O=C(Nc1ccccc1N1CCOCC1)c1cc(F)cc(F)c1	-4.82%
N#Cc1cc(C(=O)c2cc(Cl)ccc2O)cn(-c2ccccc2)c1=O	-3.03%
Cc1ccc(C(=O)NNC(=O)Cn2nnc3ccccc32)cc1	-15.4%
CN1CCN(C(=O)c2cnn(-c3ccccc3)c2NC(=O)c2ccccc2)CC1	-6.4%
O=C(N/N=C/c1cccc([N+](=O)[O-])c1)c1cccs1	4.78%
COc1ccc(C(C)=O)cc1COC(=O)c1ccc(S(=O)(=O)N(C)C)cc1	-3.54%
O=C(Nc1ccn(Cc2c(F)c(F)cc(F)c2F)n1)c1cccc(Cn2cc([N+](=O)[O-])cn2)c1	2.31%
CC1=C(C(=O)N2CCOCC2)C(c2c(F)cccc2F)NC(=O)N1 (centres undefined)	-2.62%
CCOC(=O)C1CCCN(S(=O)(=O)c2ccc(S(N)(=O)=O)cc2)C1 (centres undefined)	-2.7%
O=C(c1cc(Cl)ccc1Cl)N1CCOCC1	-11%
Cc1nnsc1-c1c(C(=O)N2CCOCC2)c(C)nn1-c1ccc(Cl)cc1	3.63%
Cc1c(C(=O)Nc2cccc(S(=O)(=O)N3CCCC3)c2)oc2ccccc12	0.77%
CCC(CC)C(=O)Nc1cccc(C(=O)Nc2ccc3c(c2)OCO3)c1	0.36%
CC1CC(C)CN(C(=O)c2ccc3c(c2)N(Cc2ccccc2)CCS3)C1 (centres undefined)	8.05%
CC1Cc2ccccc2N1C(=O)Cn1c(=O)cc(O)c2ccccc21 (centres undefined)	-9.25%
O=C(CSc1nc2ccccc2[nH]1)Nc1nc(-c2cccc(Br)c2)cs1	9.78%
COCCCn1c(SCC(=O)Nc2ccc(C)cc2)nc2ccccc2c1=O	-3.97%
CN(C)CCCn1c(SCC(=O)N2c3ccccc3Sc3ccccc32)nc2ccccc2c1=O	0.3%
CCCCn1c(SCC(=O)Nc2nccs2)nc2ccccc2c1=O	-6.31%
CC(=O)c1nnn(-c2ccc([N+](=O)[O-])cc2)c1C	-0.32%
c1ccc2c(-c3cn4ccccc4n3)c[nH]c2c1	-5.8%
Cc1ccccc1N1CCN(CCCN2C(=O)CC(=C(c3ccccc3)c3ccccc3)C2=O)CC1	0.08%

Compound	inhibition
O=C1CC(=C2c3ccccc3-c3ccccc32)C(=O)N1CCCCN1CCN(c2ccccc2)CC1	8.38%
O=C1CC(=C(c2ccccc2)c2ccccc2)C(=O)N1CCN1CCN(c2cccc(Cl)c2)CC1	5.45%
O=C1CC(=C(c2ccccc2)c2ccccc2)C(=O)N1CCCN1CCN(c2cccc(Cl)c2)CC1	12.8%
COc1cccc(C2C(C(=O)c3cccs3)=C(O)C(=O)N2CCN(C)C)c1OC (centres undefined)	-9.59%
Cc1ccc(NP(=O)(Nc2ccc(C)cc2)Oc2ccccc2)cc1	5.95%
O=C(NCc1ccccc1Cl)C1CCCN(c2nc3ccsc3c(=O)s2)C1 (centres undefined)	1.18%
NC(=O)c1nsc(C(=O)N(CC(=O)NCc2ccc3c(c2)OCO3)C2CCCC2)c1N	0.67%
C=CCNC(=O)/C(C#N)=C/c1c(C)nn(-c2ccc(Cl)cc2)c1Cl	4.6%
O=C(CC(Nc1cccc(Cl)c1Cl)C(=O)OCC(=O)c1cccs1)c1ccccc1 (centres undefined)	-5.78%
CC(=O)NC(Cc1ccccc1)C(=O)OCC(=O)c1ccc(Br)cc1 (centres undefined)	-1.27%
O=C(CC(Nc1ccccc1Cl)C(=O)OCC(=O)c1cccs1)c1ccccc1 (centres undefined)	-5.28%
COc1ccccc1NC(CC(=O)c1ccccc1)C(=O)OCC(=O)c1ccc(F)cc1 (centres undefined)	78.2%
Cc1ccc(C(=O)NCCCN2CCOCC2)cc1	3.65%
COc1ccc2c(c1)S/C(=C\C(=O)c1ccncc1)N2C	0.94%
COC(=O)c1ccc2c(c1)N(Cc1nc(-c3cccc(C)c3)oc1C)C(=O)C1CCCN21 (centres undefined)	8.29%
O=C(/C=C/c1ccc(Cl)cc1Cl)c1nc2ccccc2[nH]1	0.46%
Cc1ccc(/C=C/C(=O)c2nc3ccccc3[nH]2)cc1	0.43%
C/C(=N/NC(=O)CNC(=O)c1cccnc1)c1ccco1	7.49%
COc1cccc(CNC(=O)C2CCN(S(=O)(=O)c3c(C)nn(C)c3C)CC2)c1	-0.47%
O=C(c1ccc2c3c(cccc13)CC2)C1CCCN(Cc2ccncc2)C1 (centres undefined)	3.23%
O=C(c1ccc2c3c(cccc13)CC2)C1CCCN(Cc2ncc[nH]2)C1 (centres undefined)	-5.62%
O=C(N/N=C1\CC2CC=CC12)c1ccc(Br)cc1 (centres undefined)	-7.43%
Cc1ccc2cc(CN(CC3CCCO3)S(=O)(=O)c3ccc4c(c3)OCCO4)c(=O)[nH]c2c1C (centres undefined)	9.1%
Cc1ccc(-c2[nH]nc(N)c2N=Nc2cccc(Cl)c2C)cc1	0.18%

Compound	inhibition
Nc1n[nH]c(N)c1N=Nc1ccc(Cl)cc1	1.65%
COC(=O)c1ccccc1N=Nc1c(N)n[nH]c1N	-10.6%
Nc1n[nH]c(N)c1N=Nc1cccc(F)c1	0.51%
CCn1cc(C2=NC(C(C)C)CO2)c2ccccc21 (centres undefined)	5.08%
CCOc1ccc(OCC)c(NC(=O)Nc2ccc3c(c2)N(C)C(=O)CS3)c1	1.8%
O=C(O)c1cc(NC(=O)C2CCCO2)cc(NC(=O)C2CCCO2)c1 (centres undefined)	-1.59%
CC1(C)CC(=O)C(/C=N/n2c(C(F)(F)F)nc3ccccc3c2=O)=C(O)C1	13.1%
O=C(CSc1nnc(-c2ccccc2F)n1C1CCCCC1)N1CCCC1	-3.16%
OC(COCc1ccc(Cl)cc1)CN1CCN(c2ccccn2)CC1 (centres undefined)	6.32%
OC(COC(c1ccccc1)c1ccccc1)CN1CCN(c2ccccn2)CC1 (centres undefined)	3.57%
Cc1cc(C)c(OCC(O)CN2CCN(c3ccccn3)CC2)c(C)c1 (centres undefined)	-4.16%
OC(CN1CCN(c2ccccn2)CC1)Cn1c2ccccc2c2ccccc21 (centres undefined)	34.8%
CC(C)C1=C2CCCCC2NC(=O)N1 (centres undefined)	-3.19%
O=C(CN1CCSC1=NCc1ccccc1)c1ccccc1	0.24%
Cc1nc(SCC(=O)c2cc3ccccc3oc2=O)c(C#N)c(C)c1C(=O)Nc1ccccc1	1.89%
Cc1ccc(C(=O)CSc2nc(-c3ccccc3)ccc2C#N)cc1	4.37%
Cc1nc(SCC(=O)OCc2ccccc2)c(C#N)c(-c2ccccc2)c1C(=O)Nc1ccccc1	1.59%
N#Cc1ccc(-c2ccccc2)nc1SCC(=O)c1cccc(Cl)c1	12.6%
CCCCNC(=O)c1[nH]c(C)c(C(C)=O)c1C	-1.66%
O=C(O)c1ccc(N/N=C/c2cc3ccccc3nc2Cl)cc1	7.73%
Cc1ccc(C(NC(=O)/C=C\c2ccc3c(c2)OCO3)C(=O)Nc2ccc3c(c2)OCO3)cc1 (centres undefined)	61.7%
CC(=O)NCC(=O)N(C)C(C(=O)Nc1ccc2c(c1)OCCO2)c1ccc(C)cc1 (centres undefined)	2.18%

From PubChem BioAssay AID1626 (SRMLSC, 2009)
